Screening results (PubChem)
L3MBTL1 block – blocks human L3MBTL1 | Q9Y468 | AlphaScreen L3MBTL1–H3K9me1 peptide binding | Potency, µM (highest dose often 57.1 µM), inactives show at the top dose activity, negative = inhibition, most hits filed as inhibitors | actives 0.66% (n = 230,000) | AID 485360; further: on the % scale 0 is the no-effect control and ±100 the full control effect; nearly all actives have a fitted effect of over 60% in size
Target sequence (Q9Y468 whole entry, looked up): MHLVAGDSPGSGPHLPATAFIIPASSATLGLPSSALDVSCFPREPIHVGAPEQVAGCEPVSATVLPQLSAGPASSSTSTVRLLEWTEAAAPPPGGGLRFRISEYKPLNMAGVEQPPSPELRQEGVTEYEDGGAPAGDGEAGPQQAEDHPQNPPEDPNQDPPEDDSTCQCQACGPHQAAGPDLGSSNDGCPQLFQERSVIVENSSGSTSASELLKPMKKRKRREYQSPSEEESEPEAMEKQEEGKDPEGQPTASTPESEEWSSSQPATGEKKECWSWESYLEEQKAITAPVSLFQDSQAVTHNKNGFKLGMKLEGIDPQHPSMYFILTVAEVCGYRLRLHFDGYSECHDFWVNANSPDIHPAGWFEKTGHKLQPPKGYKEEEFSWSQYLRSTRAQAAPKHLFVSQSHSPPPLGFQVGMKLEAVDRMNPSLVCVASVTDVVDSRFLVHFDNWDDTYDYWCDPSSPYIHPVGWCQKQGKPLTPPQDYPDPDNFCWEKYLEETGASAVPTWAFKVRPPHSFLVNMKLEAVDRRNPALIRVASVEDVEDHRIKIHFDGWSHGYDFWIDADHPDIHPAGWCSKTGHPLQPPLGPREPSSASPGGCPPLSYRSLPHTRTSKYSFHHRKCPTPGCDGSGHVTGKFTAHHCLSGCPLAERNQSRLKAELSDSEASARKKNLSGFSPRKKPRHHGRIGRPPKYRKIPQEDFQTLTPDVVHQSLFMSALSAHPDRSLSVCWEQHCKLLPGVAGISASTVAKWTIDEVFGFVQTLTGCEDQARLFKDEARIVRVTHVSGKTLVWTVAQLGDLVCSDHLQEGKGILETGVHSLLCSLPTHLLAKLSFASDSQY
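AlphaScreen proximity signal between nickel-chelate acceptor and streptavidin donor beads (final 10 ug/mL) reports binding of 50 nM L3MBTL1 to 75 nM biotin-H3 K9me1 peptide; complex incubated with compounds 30 min at room temperature; cefsulodin titration as control.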
Sfp PPTase inh – blocks B. subtilis Sfp PPTase activity; Biochemical Sfp PPTase activity, qHTS; Q9F4F7; Potency, µM, for inactives: largest response in the series, negative = inhibition, most hits filed as inhibitors; actives 3.5% (n = 310,000);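 further: the enzyme is Sfp with the accession as filed and its product quenches rhodamine fluorescence; 0% = enzyme reaction without inhibitor and -100% = no enzyme wells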
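Fluorescence-quenching assay with 15 nM Sfp, 5 uM rhodamine-CoA and 12.5 uM BHQ-2-labelled ybbR peptide in pH 7.6 Hepes/MgCl2 buffer. Enzyme was pre-incubated with compound for 15 min at room temperature. Rate was taken from the 30-min fluorescence change (525/598 nm).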
BAZ2B inh – inhibitors of human BAZ2B bromodomain | Q9UIF8 | AlphaScreen BAZ2B-H3K14Ac peptide displacement | Potency, µM (titrated, usually from 114 µM), inactives show at the highest dose activity change, negative = inhibition, hits mostly inhibitors | actives 4.4% (n = 360,000) | AID 504333; further: on the % scale 0 is the no-effect control and ±100 the full control effect; nearly all actives have a fitted effect of over 60% in size
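Complex of BAZ2B and biotin-H3K14Ac (50 nM apiece) forms over 30 min at RT, then faces library compounds up to 110 uM for another 30 min; AlphaScreen beads added, 20 min dark incubation, luminescence read.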
JMJD2A Tudor – JMJD2A Tudor domain (human) inhibition; AlphaScreen JMJD2A-Tudor / H3K4me3 peptide binding; actives 4.4% (n = 390,000); O75164; Potency, µM (doses to about 114 µM), inactives show at the top dose activity change, negative = inhibition, actives largely listed as inhibitors; AID 504339; further: on the % scale 0 is the no-effect control and ±100 the full control effect; nearly all actives have a fitted effect of over 50% in size
G9a block – inhibitors of human histone lysine methyltransferase G9a | Q96KQ7 | G9a H3K9 monomethylation, AlphaScreen, 2 h | Potency, µM (series often up to 102 µM), inactives show at the highest dose activity, negative = inhibition, hits mostly inhibitors | actives 8.8% (n = 350,000) | AID 504332; further: on the % scale 0 is the no-effect control and ±100 the full control effect; nearly all actives have a fitted effect of over 75% in size
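AlphaScreen read-out: biotin-H3K9 peptide (500 nM) methylation by 20 nM enzyme with 20 uM SAM, 2 h at room temperature after 15 min compound preincubation; anti-monomethyl H3K9 antibody plus donor/acceptor beads, 10 min dark.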
HP1b chromo inh – HP1-beta chromodomain-methylated histone interaction inhibition. actives 0.56% (n = 390,000). Potency, µM (highest dose often 114 µM), for the others: top-dose activity change, negative = inhibition, most hits filed as inhibitors. AlphaScreen HP1-beta / biotin-H3K9me3 peptide binding. P83916; further: nearly all actives have a fitted effect of over 70% in size
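HP1-beta protein (50 nM final) preincubated 30 min at room temperature with biotinylated H3(1-18)K9me3 peptide (50 nM) in PBS pH 7.4, 0.01% Tween-20, then compound added for 30 min. AlphaScreen streptavidin donor/nickel chelate acceptor beads (10 ug/mL final), 30 min dark, luminescence read.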
* hit, by the source's call; ? = inconclusive; nt = not tested or not shown; [ ] = dose if it differs, or a comment. Shown are actives, neighbours in structure and some others; about 12% of the full set was active somewhere. The call rests on the fitted dose curve; in most records, active means well fitted curve in the direction sought with a large enough effect; inconclusive means small, poorly fitted or top-dose-only effect, or another doubt; inactive means no such curve, though single readings can be large; an effect the other way counts as inactive or inconclusive. Potency means the concentration at half of the fitted maximal effect.

SMILES	L3MBTL1 block	Sfp PPTase inh	BAZ2B inh	JMJD2A Tudor	G9a block	HP1b chromo inh
O=C(Sc1cccc2cccnc12)c1ccc(F)cc1	4.5µM*	?	?	nt	?	nt
O=C(Nc1ccc(Cl)cc1)OCCn1nnnc1C(c1ccccc1Cl)N1CCOCC1 (centres undefined)	3%	1%	-3%[57.1 µM]	35µM*	11%[59 µM]	-18%
COc1ccccc1C(=O)NNC(=S)Nc1ccccc1	9%	28%	5%	-7%	28µM*	28%
COc1cccc(NC(=O)CCS(=O)(=O)c2cc3c(cc2Cl)NC(=O)CO3)c1	nt	3%	-6%	21%	nt	36%
O=C(Oc1ccccc1)N1CCC2(CCCN(c3ccccc3)C2)CC1	nt	-12%	nt	nt	1%[12.7 µM]	nt
Cn1cccc1C(=O)NCc1ccc(Cl)cc1	nt	9%	?	-35%	45µM*	-26%
CC(/C=C\c1ccccc1)=C/C(=O)O	nt	9%	-10%	3%	21%	28%
COC1=CC(=O)C(C(=O)c2ccccc2)=CC1=O	nt	40µM*	nt	nt	nt	nt
O=C(C1CCCC1)N1CCCC(Nc2ccc(F)cc2)C1 (centres undefined)	nt	14%	-22%	-11%	?	22%
CC(OC(=O)c1cc(=O)c2ccccc2o1)C(=O)Nc1ccc(N(C)C)cc1 (centres undefined)	9%	nt	-2%	?	3.2µM*	16%
c1ccc2c(NCCN3CCOCC3)nc(-c3ccc4c(c3)OCO4)nc2c1	nt	11%	nt	nt	-42%[0.501 µM]	nt
CCc1ccc(NC(=O)CN2C(=O)C(c3ccc(Cl)cc3)=NC23CCCCC3)cc1	nt	nt	-12%	-1%	4%[59 µM]	42%
CCCCn1c(-c2cc(Cl)ccc2OC)n[nH]c1=S	nt	?	-5%	13µM*	2µM*	-15%
COc1ccc(-c2csc(N=C(N)N)n2)cc1	-17%	-2%	?	-30%	?	11%
O=S(=O)(c1ccc(Cl)cc1)N1CCN(S(=O)(=O)c2ccc3c(c2)OCCO3)CC1	nt	nt	nt	-12%	nt	nt
O=S(=O)(c1ccc(-c2csc(=Nc3ccc(OC(F)(F)Cl)cc3)n2CCCO)cc1)N1CCCC1	nt	nt	89µM*	?	1µM*	-27%
CCCOc1ccc(CCc2n[nH]c(=S)n2Cc2ccccc2)cc1	-4%	-8%	1%	-34%[57.1 µM]	?	29%
Cc1cc(NC(=O)c2cc(-c3ccc(Cl)c(Cl)c3)on2)n(-c2ccccc2)n1	nt	nt	-15%	-5%	-9%[59 µM]	29%
COC(=O)c1ccc(O)c(Sc2cc(C(=O)OC)ccc2O)c1	6%	?	8%	-3%	10µM*	41%
COc1ccccc1CCNC(=O)Cn1c(=O)oc2ccccc21	nt	-20%	79µM*	-16%	40µM*	13%
CCN(CC)S(=O)(=O)c1ccc2c(c1)N(CC(=O)Nc1cccc(C)c1C)C(=O)C1CCCN21 (centres undefined)	nt	nt	6%	9%	-32%[59 µM]	26%
Cc1cccc(C)c1Nc1nnc(SC/C(O)=C(\C#N)c2nc3ccccc3[nH]2)s1	-11%	0%	-2%	-26%	14µM*	2%
N=C(CC(O)COc1ccccc1-c1ccccc1)N1CCCCC1 (centres undefined)	nt	9%	nt	nt	24%[59 µM]	nt
Cc1cc(NS(=O)(=O)c2ccc(NC(=O)Cc3cccs3)cc2)no1	?	18%	-2%	-15%	4%[12.7 µM]	28%
COc1ccc(C(=O)OC2=C(C(=O)c3ccccc3)N(C)S(=O)(=O)c3ccccc32)cc1OC	nt	nt	?	-30%	20µM*	-5%
Cc1ccc(Sc2ccc(N3CCC(C(=O)Nc4cc(C)cc(C)c4)CC3)nn2)cc1	nt	nt	2%	-15%	4%[59 µM]	9%
N#CC(c1ccccc1)c1cccc(Cl)n1 (centres undefined)	14%	17%	8%	3%	9%	60%
COc1cccc(C(c2c(O)nc(SC)n(C)c2=O)c2c(O)nc(SC)n(C)c2=O)c1	10%	4%	-34%	-22%	nt	51%
CCN(CC)c1ccc(NC(=O)/C=C\c2ccccc2Cl)cc1	-24%	-4%	?	?	3.5µM*	-12%
